# Among all 310,000 compounds or so, about 14,000 (4.5%) showed an effect of 50% or more. Effects have a minus sign here. This is one part of a sample in which strong results are shown more often than they occur.
# Target: human ether-à-go-go-related gene (hERG) potassium channel (human, UniProt Q12809)
# Assay: primary screen, population patch clamp on CHO cells stably expressing hERG; higher = less effect of the substance
# 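Further: peak tail current of the secondary pulse compared with the same well before compound.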
# Sequence of human ether-à-go-go-related gene (hERG) potassium channel (Q12809 whole entry, looked up): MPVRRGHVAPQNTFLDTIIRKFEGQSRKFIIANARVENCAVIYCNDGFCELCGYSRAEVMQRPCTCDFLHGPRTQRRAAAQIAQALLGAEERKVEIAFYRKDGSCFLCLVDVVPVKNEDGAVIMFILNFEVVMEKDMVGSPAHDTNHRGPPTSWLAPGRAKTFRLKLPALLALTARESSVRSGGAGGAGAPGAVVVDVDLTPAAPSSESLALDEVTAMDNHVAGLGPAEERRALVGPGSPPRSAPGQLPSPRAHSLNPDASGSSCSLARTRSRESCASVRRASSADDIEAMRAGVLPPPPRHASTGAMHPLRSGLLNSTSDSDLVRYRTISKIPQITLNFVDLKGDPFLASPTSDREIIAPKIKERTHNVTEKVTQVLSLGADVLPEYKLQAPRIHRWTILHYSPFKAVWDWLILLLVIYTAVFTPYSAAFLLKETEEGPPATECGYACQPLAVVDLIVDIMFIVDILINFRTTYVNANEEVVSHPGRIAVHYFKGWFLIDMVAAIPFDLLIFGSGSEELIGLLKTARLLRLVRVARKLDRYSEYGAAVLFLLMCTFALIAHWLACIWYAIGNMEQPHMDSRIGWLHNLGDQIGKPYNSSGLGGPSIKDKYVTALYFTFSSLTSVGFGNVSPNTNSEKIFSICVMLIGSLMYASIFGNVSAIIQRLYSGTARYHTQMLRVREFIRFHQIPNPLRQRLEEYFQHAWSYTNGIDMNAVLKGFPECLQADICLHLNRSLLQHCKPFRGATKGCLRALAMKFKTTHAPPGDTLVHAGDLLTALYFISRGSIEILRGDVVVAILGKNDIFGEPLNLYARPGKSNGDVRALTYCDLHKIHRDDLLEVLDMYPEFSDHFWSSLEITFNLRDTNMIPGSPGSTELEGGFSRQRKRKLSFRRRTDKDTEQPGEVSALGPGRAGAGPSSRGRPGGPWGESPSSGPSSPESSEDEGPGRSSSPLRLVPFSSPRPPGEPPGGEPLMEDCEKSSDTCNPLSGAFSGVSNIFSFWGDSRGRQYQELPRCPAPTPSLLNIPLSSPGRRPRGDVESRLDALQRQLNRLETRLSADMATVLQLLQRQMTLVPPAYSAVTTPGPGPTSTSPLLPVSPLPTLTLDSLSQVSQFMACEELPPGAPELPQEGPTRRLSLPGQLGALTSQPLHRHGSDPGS
row,SMILES,"hERG current change (%, negative = inhibition) at 10uM"
1,CCN(C(=O)CSc1nc2ccccc2n1CC)C1CCS(=O)(=O)C1 (stereo not drawn),0.264%
2,CN1CCN(C2=Cc3ccccc3Sc3cc(F)c(Cl)cc32)CC1.O=C(O)/C=C\C(=O)O,-12.4%
3,CCN(CC)c1cc(NCCO)c([N+](=O)[O-])c2nonc12,-25.1%
4,Cc1oc2c(O)c(O)ccc2c(=O)c1-c1ccc(Cl)cc1,-11.3%
5,CC(C)Nc1nc(NNc2nc(Cl)nc(NC(C)(C)C)n2)nc(NC(C)C)n1,10.1%
6,O=C(NCCCNc1ccnc2cc(Cl)ccc12)c1ccccc1F,-72.4%
7,Cc1ccc(C2=NN(CCC(=O)NCCC(C)C)C(=O)CC2)cc1,-24.5%
8,COc1ccc(CNC(=O)C2CC(c3ccccc3[N+](=O)[O-])=NO2)cc1 (stereo not drawn),-27.7%
9,O=C(c1cc(F)ccc1F)C1CCCN(CCCc2ccccc2)C1 (stereo not drawn),-73.2%
10,CN(C)S(=O)(=O)c1ccc(N2CCCC2)c(C(=O)NCc2cccc(C(F)(F)F)c2)c1,4.61%
11,CC1CCCCC1NC(=O)Cn1c(=O)oc2cc(S(=O)(=O)N3CCCC3)ccc21 (stereo not drawn),18.8%
12,OCCN1CCN(c2nc(-c3ccccc3)nc3c2oc2ccccc23)CC1,-6.34%
13,Cc1cc(Cl)ccc1N(CC(=O)NCc1ccccc1)S(C)(=O)=O,-1.12%
14,COc1ccc(N2CCN(C3CCCN(Cc4ccccc4OCCO)C3)CC2)cc1 (stereo not drawn),-24.1%
15,O=C(NCCc1c[nH]c2ccccc12)c1ccc(Cl)cc1,-12.7%
16,Cc1cc(N/N=C/c2ccc(O)cc2)c2cccc(C)c2n1,-51.6%
17,COc1cccc2cc(C(=O)NCCN3CCOCC3)c(=O)oc12,12.9%
18,O=C(C1CCN(Cc2ccc(F)cc2)CC1)N(CCO)Cc1ccccc1,-10.6%
19,CCOC(=O)C1(Cc2ccccc2)CCN(Cc2cccc3nccnc23)CC1,-59.9%
20,CC(C)(C)c1ccc(C(=O)NCCC(=O)N2CCCC2)cc1,16.4%
21,Cn1cccc1-c1cc(C(=O)N/N=C/c2cccc(O)c2)[nH]n1,-7.31%

row,SMILES,"hERG current change (%, negative = inhibition) at 10uM"
1,c1ccc(C[C@H]2CN=C(Nc3ccccc3)N2CCC2CCCC2)cc1,-70.4%
2,CCCN(CCC)S(=O)(=O)c1cc(Br)cc2c1N(C(=O)CC)CC2,-2.75%
3,COc1ccc(N2CCN(CC(=O)c3c(C)n(C)c4ccc(OC)cc34)CC2)cc1,-4.1%
4,CC1(C)C2CCC13CS(=O)(=O)N[C@@H]3C2 (stereo partly drawn),20.5%
5,CC(C)Nc1nc(-c2ccccc2)nc(-n2ccnc2)n1,-0.0673%
6,COc1ccccc1N1CCN(C2CCCN(Cc3c(F)cccc3F)C2)CC1 (stereo not drawn),-16.3%
7,Cc1nc(Cl)c(C(=O)Nc2cccc(F)c2)c(C)c1Cl,-5.95%
8,CCC(=O)Nc1ccc(NC(=O)c2cc3ccccc3o2)cc1,-2.45%
9,COc1ccc(-c2csc(N3CCC(c4ccccc4)CC3)n2)cc1,23.2%
10,Cn1c(=O)c(C(=O)COC(=O)c2cc(-c3ccco3)nc3ccccc23)c(N)n(Cc2ccccc2)c1=O,-12.2%
11,COc1ccc(/C=C/C(=O)N2CC(C)OC(C)C2)cc1OC (stereo not drawn),-11%
12,CCOc1ccc(C(=O)Nc2cccc(-c3ccc4nncn4n3)c2)cc1,12.5%
13,NC(=O)C1CCN(C(=O)c2ccc3c(=O)n(Cc4ccco4)c(SCC(=O)c4ccccc4)nc3c2)CC1,6.75%
14,CN1CCN(CCC(=O)Nc2ccc(OCc3ccccc3)cc2)CC1,-41.6%
15,CCN(CC(=O)NCc1cccs1)C(=O)c1ccc(S(=O)(=O)Nc2ccccc2Cl)cc1,-26.8%
16,Cc1ccc(F)c(NC(=O)c2c(-c3ccccc3)noc2C)c1,7.17%
17,Cc1c(C(O)CN2CCN(Cc3ccc4c(c3)OCO4)CC2)c2ccccc2n1C (stereo not drawn),-75.6%
18,CCc1nnc(NC(=O)C2CCCN(S(=O)(=O)c3ccccc3)C2)s1 (stereo not drawn),5.15%
19,Nc1cc(N2CCCCC2)c(Cl)cc1[N+](=O)[O-],-10.8%
20,CSc1cccc(NC(=S)N2CCC(N(C)C3CCCCC3C)CC2)c1 (stereo not drawn),-58.2%
21,O=C(/C=C/c1cccs1)N1CCN(Cc2ccc3c(c2)OCO3)CC1,-47.9%

row,SMILES,"hERG current change (%, negative = inhibition) at 10uM"
1,O=C(O)CC1NC(=O)N(c2ccc(Cl)cc2)C1=O (stereo not drawn),19.5%
2,CCCN(CCC)S(=O)(=O)c1ccc(NC(=O)C2CCCO2)cc1 (stereo not drawn),-64.4%
3,CC(=O)NCCc1ccc(S(=O)(=O)NCc2ccc3c(c2)OCO3)cc1,2.45%
4,Cl.O=C(CN1CCOCC1)c1ccc(Br)cc1,18%
5,COC(=O)c1ccc(C(=O)OC)c(NC(=O)CS(=O)(=O)Cc2ccccc2)c1,-53.2%
6,C/C=C(/C)C(=O)Nc1cccc(C2=NOC3(C2)C[C@@H](C(N)=O)N(C(=O)CCCCC)C3)c1 (stereo partly drawn),-40.1%
7,COc1ccc(N2CC(C(=O)Nc3nc(-c4ccccc4)c(C(C)=O)s3)CC2=O)c(OC)c1 (stereo not drawn),-0.242%
8,Cc1nc2cc(NC(=O)CS(=O)(=O)c3ccccc3)ccc2s1,-23.8%
9,CC(C)c1cccc(OCCCCN(C)C)c1.O=C(O)C(=O)O,-14.1%
10,S=C(NC1CCCCC1)N1CCN(C/C=C/c2ccccc2)CC1,-21.8%
11,Cc1sc2ncnc(NCc3cccnc3)c2c1C,-55%
12,Cc1cc(C)n2nc(-c3sccc3-n3c(C)ccc3C)cc2n1,17.3%
13,CCN(CC)CCCN=C1N[C@@H](c2ccccc2)C(C(=O)OC)=C(C)N1CC,14.6%
14,O=C(O)C1=CC[C@@H](c2ccc(Cl)cc2)N(S(=O)(=O)c2ccc(Cl)cc2)[C@H]1c1cccc(Cl)c1,25.9%
15,COc1cc2ccccc2cc1C(=O)Nc1ccccc1N1CCN(S(C)(=O)=O)CC1,6.35%
16,CN(c1ccc(OCC(=O)NCCc2ccccc2)cc1)S(=O)(=O)c1ccc(Cl)cc1,15.2%
17,COC(=O)C1=C(c2ccc(F)cc2F)C[C@@H]2CC[C@H]1N2C(=O)NC1Cc2ccccc2C1,-16.9%
18,Cc1c(C)n(C)c2ccc(C(=O)NCCCN3CCN(c4ccccc4F)CC3)cc12,-54.2%
19,Cc1cc(C)cc(NC(=O)CSc2nc3nc(C)cc(C)n3n2)c1,-50.2%
20,COc1ccc(/C=C(/NC(=O)c2ccco2)C(=O)NCCc2ccccc2)cc1,-52.6%
21,COc1ccccc1NC(=O)CSc1nnc(-c2ccco2)n1N,-3.82%

row,SMILES,"hERG current change (%, negative = inhibition) at 10uM"
1,O=C(COC(=O)c1cccc(C(=O)OCC(=O)NCc2ccc(F)cc2)n1)NCc1ccc(F)cc1,-15.5%
2,CCn1c(SCC(=O)Nc2oc(-c3ccccc3)c(-c3ccccc3)c2C#N)nnc1-c1cc(OC)cc(OC)c1,-5.33%
3,CCOc1ccc(Oc2ccc(Cl)cc2N)cc1.Cl,2.9%
4,CCOc1ccccc1Oc1c(C)oc2cc(OC(=O)N3CCOCC3)ccc2c1=O,4.41%
5,Cc1nc(-c2cccc(S(=O)(=O)N3CCCC(C)C3)c2)cs1 (stereo not drawn),-9.76%
6,Cl.O=C(Cc1ccccc1)OCCN1CCOCC1,20.4%
7,COc1ccccc1N1C(=O)c2ccc(C(=O)Nc3ccc(F)cc3)cc2C1=O,1.07%
8,O=C(CNC(=O)c1ccco1)OCc1ccc(C(=O)Oc2ccccc2)cc1,-73.6%
9,Cc1cccc(-c2nc(CN3CCCC(C(=O)NC4CCCCC4)C3)c(C)o2)c1 (stereo not drawn),-60.4%
10,Cc1csc(Sc2nc3c(c(=O)[nH]c(=O)n3C)n2CCCc2ccccc2)n1,12.2%
11,O=[N+]([O-])c1ccc(C2=CSC3=NCCN23)cc1,-32.9%
12,COc1ccc(CCNC(=O)C(=O)NCC2CCCO2)cc1OC (stereo not drawn),3.13%
13,O=C1NC(=S)N/C1=C/c1cc([N+](=O)[O-])ccc1N1CCOCC1,-62.9%
14,COc1ccc(CN2CCCC(C(=O)Nc3cccc(-n4cccn4)c3)C2)c(F)c1 (stereo not drawn),-30.3%
15,CCOCCOc1nc(C)cc(C)c1S(=O)(=O)c1ccccc1C,-4.15%
16,CCn1c(SCC(=O)Nc2oc(-c3ccccc3)c(-c3ccccc3)c2C#N)nnc1-c1ccco1,-30.8%
17,COCCNC(=S)NC1CC2CCC(C1)N2Cc1ccccc1 (stereo not drawn),2.78%
18,COc1ccc(OC)c(C2C(C(C)=O)=C(O)C(=O)N2CCN2CCOCC2)c1 (stereo not drawn),-6.92%
19,COc1cccc(C(=O)N/N=C/c2ccc(OC)c(COc3ccccc3C(N)=O)c2)c1,-2.25%
20,Cc1ccccc1S(=O)(=O)Cc1ccc(C(=O)NCCCN(C)Cc2ccccc2)o1,-56.2%
21,CCCc1cc(=O)oc2cc(OC(C)C(=O)NCCCn3ccnc3)ccc12 (stereo not drawn),-42.1%
